According to PubChem BioAssay (NCI):
The panel holds about 79,000 compounds, 15% with a hit somewhere; the sample as a whole holds those more often. Calls of active or inactive are those of the source. No stated cut-off is given here; in the data, active means growth inhibition above about 70%; inactive means the rest.

Experiment: NCI Yeast Anticancer Drug Screen. Data for the CLN2oe strain (AID 163);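 further: 0% = growth of vehicle-only control cultures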
Settings: S. cerevisiae CLN2oe strain, stronger effect = higher value
Procedure: Growth inhibition of yeast strains with defined genetic alterations is measured as a screen for potential anti-cancer activity. Selected strains with alterations in DNA damage repair or cell cycle control were exposed to compounds and growth inhibition was measured relative to vehicle treated controls. The strain used in this assay is CLN2oe

Measured: growth inhibition

CSC(=S)Nc1cc(C)ccn1
inactive: at 1.2 µM 20% | at 3.7 µM 3% | at 11.0 µM 31% | at 33.0 µM 26%
active: at 100.0 µM 74%

C[C@@H]1C[C@H]2[C@@H]3CCC4=CC(=O)C=C[C@]4(C)[C@@]3(Cl)[C@@H](Cl)C[C@]2(C)[C@@]1(O)C(=O)COP(=O)(O)O
inactive: at 1.2 µM -10% | at 3.7 µM -3% | at 11.0 µM 7% | at 33.0 µM -1% | at 100.0 µM -6%

Cc1ccc(CSC(N)=Nc2ccccc2)cc1C
inactive: at 1.2 µM 6% | at 3.7 µM 10% | at 11.0 µM -1% | at 33.0 µM 7% | at 100.0 µM 46%

Cc1ccc(S(=O)(=O)NNC(=S)Nc2cccc3ccccc23)cc1
inactive: at 1.2 µM -12% | at 3.7 µM -14% | at 11.0 µM -18% | at 33.0 µM -12% | at 100.0 µM -1%

CCOC(=O)[C@H]1Nc2ccccc2C2c3ccccc3CC21 (stereo not given in full)
inactive: at 1.2 µM 5% | at 3.7 µM -1% | at 11.0 µM 11% | at 33.0 µM 30% | at 100.0 µM 23%

CC(=O)Nc1ccc(SC(C)=O)cc1
inactive: at 1.2 µM -5% | at 3.7 µM -17% | at 11.0 µM 12% | at 33.0 µM 47%
active: at 100.0 µM 85%

CN(CCc1ccccn1)c1ccc2c(c1)Cc1ccccc1-2
inactive: at 1.2 µM -5% | at 3.7 µM -16% | at 11.0 µM -11% | at 33.0 µM -16% | at 100.0 µM -5%

CC(C)C1=CC2=C[C@H](O)[C@H]3C(C)(C)CCC[C@]3(C)C2=C(O)C1=O
inactive: at 1.2 µM -4% | at 3.7 µM 4%
active: at 11.0 µM 76% | at 33.0 µM 99% | at 100.0 µM 95%
